The values below come from PubChem BioAssay AID743465 (Broad Institute, 2014).

The list shows a part of the results. Inconclusive results are not listed. Activity calls are given as the source filed them.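 How the source made its calls: active means compounds lowering PCK1 expression whose fitted half-maximal concentration is at most twice the top tested dose; inconclusive means flat fit with moderate opposite-direction effect, or poor fit; inactive means the rest.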

The nature of this assay: suppression of PCK1 mRNA in primary hepatocytes, dose response, PGC-1a acetylation activator project, cell-based, primary mouse hepatocytes, RT-qPCR, cherry-pick (AID 743465).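 Further: values are delta delta Ct of PCK1 relative to GAPDH; higher delta delta Ct means lower PCK1 expression so positive values indicate hits.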 The note with it: forskolin-stimulated; series mostly up to 26 µM; PCK1 expression decrease: at the top concentration.
With `CCOC(=O)c1c(NC(=O)CSc2cn(CC)c3ccccc23)sc2c1CCC2`, the “PCK1 expression decrease” value was 44 unspecified (inactive).

Consider `COc1ccc(Nc2nnc(C)c3ccccc23)cc1`, for which the “PCK1 expression decrease” value was 25.2 unspecified (inactive).

As to `Cc1cc(C)c2c(-n3cccc3)c(C(=O)NNS(=O)(=O)c3ccc(F)cc3)sc2n1`, the “PCK1 expression decrease” value is 9.38 unspecified (inactive).

As for `CCC(C)(C)n1nnnc1C(c1ccccc1OC)N1CCSCC1` (centres undefined), the “PCK1 expression decrease” value is 105 unspecified (inactive).

For the molecule `CC(C)CCNc1nc(N2CCCC2)c2c(c1C#N)CCN(C)C2`, the “PCK1 expression decrease” value is 96 unspecified (inactive).

Turning to `O=C(NCc1ccccc1)C(c1ccccc1)N(C(=O)c1csnn1)c1ccc(F)cc1` (centres undefined), the “PCK1 expression decrease” value was 318 unspecified [at 8 µM] (inactive).

Take `Cc1ccc(S(=O)(=O)Nc2ccc3c(c2)C(=O)N([C@@H](C)CO)C[C@@H](C)[C@H](CN(C)C(=O)Nc2cccc4ccccc24)OCCCC[C@H](C)O3)cc1`: the “PCK1 expression decrease” value is 17.2 unspecified (inactive).

In the case of `CCOC(=O)c1c(-c2ccc(C)cc2C)csc1NC(=O)CSc1nnnn1C`, the “PCK1 expression decrease” value was 86.5 unspecified (inactive).

With `CCOc1ccccc1CN1CCN(C2CCC2)CC1CCO` (centres undefined), the “PCK1 expression decrease” value was 32.8 unspecified (inactive).

As to `Cc1cc(C(=O)NNS(=O)(=O)c2ccccc2C(F)(F)F)nn1C(C)(C)C`, the “PCK1 expression decrease” value was 43.1 unspecified (inactive).

For the molecule `Cc1ccc(OCC(=O)NCCCNC(=O)c2cccnc2)cc1C`, the “PCK1 expression decrease” value was 52.7 unspecified (inactive).

Take `COc1ccc(-n2nnnc2CNC(=O)c2ccc3ccccc3c2)cc1`: the “PCK1 expression decrease” value is 3.44 unspecified (inactive).

Consider `O=C(NCCC1CCCCN1S(=O)(=O)c1cccs1)C(=O)Nc1ccc(F)cc1F` (centres undefined), for which the “PCK1 expression decrease” value is -10.4 unspecified (inactive).

As for `CCCCC(=O)Nc1ccc(C(=O)NCCCn2ccnc2)cc1`, the “PCK1 expression decrease” value is 19.7 unspecified (inactive).
